Experimental data taken from PubChem BioAssay AID1159580 (chemical genetic matrix, 2015).
Among all 5,500 compounds or so, about 2,000 (36%) were called active. Not shown: some 18% with an inconclusive outcome. Cut-off read from the data, not from the text of the source: active = normalized growth mostly below about 0.91 (no sharp cut-off); inconclusive = no clear call, values can overlap the other calls; inactive = mostly above about 0.92. This is one part of the list.

Assay: chemical genetic growth profiling, strain panel (AID 1159580);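 note: tested at 20 µM; growth read once vehicle control cultures reached saturation at 30 °C; 1 = growth at the plate median or of vehicle wells; lower values mean less growth of the strain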
Conditions: growth OD
[1] = S. cerevisiae deletion strains, locus YDR150W, strain NUM1, stronger effect = lower value
[2] = S. cerevisiae deletion strains, locus YGR078C, strain PAC10, stronger effect = lower value
[3] = S. cerevisiae deletion strains, locus YNL128W, strain TEP1, stronger effect = lower value
[4] = S. cerevisiae deletion strains, locus YNL153C, strain GIM3, stronger effect = lower value
[5] = S. cerevisiae deletion strains, locus YNL322C, strain KRE1, stronger effect = lower value

Measured: normalized growth

CCOC(=O)CC(SP(=S)(OC)OC)C(=O)OCC (stereo not drawn)
inactive: S. cerevisiae deletion strains, locus YAL013W, strain DEP1, stronger effect = lower value 1.02 | S. cerevisiae deletion strains, locus YBR021W, strain FUR4, stronger effect = lower value 1.01 | S. cerevisiae deletion strains, locus YBR229C, strain ROT2, stronger effect = lower value 1.01 | S. cerevisiae deletion strains, locus YCL029C, strain bik1, stronger effect = lower value 1.01 | S. cerevisiae deletion strains, locus YDL035C, strain GPR1, stronger effect = lower value 1.02 | S. cerevisiae deletion strains, locus YDL074C, strain BRE1, stronger effect = lower value 0.996 | S. cerevisiae deletion strains, locus YDL101C, strain DUN1, stronger effect = lower value 1 | S. cerevisiae deletion strains, locus YDL134C, strain PPH21, stronger effect = lower value 1.01 | S. cerevisiae deletion strains, locus YDL185W, strain tfp1, stronger effect = lower value 1.02 | S. cerevisiae deletion strains, locus YDL192W, strain arf1, stronger effect = lower value 1 | S. cerevisiae deletion strains, locus YDR101C, strain arx1, stronger effect = lower value 0.998 | [1] 0.996 | S. cerevisiae deletion strains, locus YDR162C, strain NBP2, stronger effect = lower value 1.01 | S. cerevisiae deletion strains, locus YDR318W, strain mcm21, stronger effect = lower value 1.02 | S. cerevisiae deletion strains, locus YDR388W, stronger effect = lower value 1.01 | S. cerevisiae deletion strains, locus YDR502C, strain sam2, stronger effect = lower value 0.998 | S. cerevisiae deletion strains, locus YEL061C, strain CIN8, stronger effect = lower value 1.01 | S. cerevisiae deletion strains, locus YER110C, stronger effect = lower value 1.01 | S. cerevisiae deletion strains, locus YER155C, strain BEM2, stronger effect = lower value 1.02 | S. cerevisiae deletion strains, locus YER167W, strain BCK2, stronger effect = lower value 1.02 | S. cerevisiae deletion strains, locus YGL078C, strain dbp3, stronger effect = lower value 0.998 | S. cerevisiae deletion strains, locus YGL086W, strain mad1, stronger effect = lower value 1 | S. cerevisiae deletion strains, locus YGL248W, strain PDE1, stronger effect = lower value 1.01 | [2] 1.01 | S. cerevisiae deletion strains, locus YGR135W, strain pre9, stronger effect = lower value 0.994 | S. cerevisiae deletion strains, locus YGR229C, strain SMI1, stronger effect = lower value 1.02 | S. cerevisiae deletion strains, locus YGR252W, strain gcn5, stronger effect = lower value 1 | S. cerevisiae deletion strains, locus YHR030C, strain SLT2, stronger effect = lower value 1.02 | S. cerevisiae deletion strains, locus YHR079C, strain IRE1 (second series), stronger effect = lower value 1.01 | S. cerevisiae deletion strains, locus YHR094C, strain hxt1, stronger effect = lower value 1.01 | S. cerevisiae deletion strains, locus YHR129C, strain ARP1, stronger effect = lower value 1.02 | S. cerevisiae deletion strains, locus YHR200W, strain rpn10, stronger effect = lower value 1.01 | S. cerevisiae deletion strains, locus YIL066C, strain RNR3, stronger effect = lower value 1.04 | S. cerevisiae deletion strains, locus YIL073C, strain SPO22, stronger effect = lower value 1.09 | S. cerevisiae deletion strains, locus YIL125W, strain kgd1, stronger effect = lower value 0.998 | S. cerevisiae deletion strains, locus YIR030C, strain dcg1, stronger effect = lower value 1 | S. cerevisiae deletion strains, locus YJL095W, strain BCK1, stronger effect = lower value 1.02 | S. cerevisiae deletion strains, locus YJL134W, strain LCB3, stronger effect = lower value 1.01 | S. cerevisiae deletion strains, locus YJL168C, strain set2, stronger effect = lower value 1.01 | S. cerevisiae deletion strains, locus YJL187C, strain SWE1 (second series), stronger effect = lower value 1.01 | S. cerevisiae deletion strains, locus YJR043C, strain POL32, stronger effect = lower value 1.01 | S. cerevisiae deletion strains, locus YJR075W, strain HOC1, stronger effect = lower value 1.01 | S. cerevisiae deletion strains, locus YKL009W, strain mrt4, stronger effect = lower value 1.01 | S. cerevisiae deletion strains, locus YKL068W, stronger effect = lower value 1.01 | S. cerevisiae deletion strains, locus YKL085W, strain MDH1 (second series), stronger effect = lower value 1.01 | S. cerevisiae deletion strains, locus YKL085W, strain MDH1, stronger effect = lower value 1.01 | S. cerevisiae deletion strains, locus YKL190W, strain CNB1, stronger effect = lower value 1.01 | S. cerevisiae deletion strains, locus YKR001C, strain vps1, stronger effect = lower value 1.02 | S. cerevisiae deletion strains, locus YLR039C, strain RIC1, stronger effect = lower value 1.06 | S. cerevisiae deletion strains, locus YLR058C, strain SHM2, stronger effect = lower value 1.02 | S. cerevisiae deletion strains, locus YLR102C, strain apc9, stronger effect = lower value 1.01 | S. cerevisiae deletion strains, locus YLR262C, strain YPT6, stronger effect = lower value 1.04 | S. cerevisiae deletion strains, locus YLR268W, strain sec22, stronger effect = lower value 0.997 | S. cerevisiae deletion strains, locus YLR330W, strain CHS5, stronger effect = lower value 1.01 | S. cerevisiae deletion strains, locus YLR342W, strain FKS1 (second series), stronger effect = lower value 1.07 | S. cerevisiae deletion strains, locus YLR371W, strain rom2, stronger effect = lower value 1.01 | S. cerevisiae deletion strains, locus YLR418C, strain cdc73, stronger effect = lower value 0.988 | S. cerevisiae deletion strains, locus YML016C, strain PPZ1, stronger effect = lower value 1.01 | S. cerevisiae deletion strains, locus YML032C, strain rad52, stronger effect = lower value 1 | S. cerevisiae deletion strains, locus YML124C, strain tub3, stronger effect = lower value 1.01 | S. cerevisiae deletion strains, locus YMR078C, strain ctf18, stronger effect = lower value 1.02 | S. cerevisiae deletion strains, locus YMR223W, strain ubp8, stronger effect = lower value 1.01 | S. cerevisiae deletion strains, locus YMR263W, strain SAP30, stronger effect = lower value 1.01 | S. cerevisiae deletion strains, locus YMR307W, strain GAS1, stronger effect = lower value 1.05 | S. cerevisiae deletion strains, locus YNL067W, strain RPL9B, stronger effect = lower value 0.998 | [3] 1 | [4] 1.01 | S. cerevisiae deletion strains, locus YNL233W, strain BNI4, stronger effect = lower value 1 | S. cerevisiae deletion strains, locus YNL250W, strain rad50, stronger effect = lower value 1.01 | S. cerevisiae deletion strains, locus YNL271C, strain bni1, stronger effect = lower value 1.02 | S. cerevisiae deletion strains, locus YNL298W, strain CLA4, stronger effect = lower value 1.02 | S. cerevisiae deletion strains, locus YNL307C, strain MCK1, stronger effect = lower value 1.02 | [5] 1.01 | S. cerevisiae deletion strains, locus YNR052C, strain pop2, stronger effect = lower value 1 | S. cerevisiae deletion strains, locus YOL006C, strain TOP1, stronger effect = lower value 1.02 | S. cerevisiae deletion strains, locus YOL012C, strain htz1 0.831 | S. cerevisiae deletion strains, locus YOL147C, strain pex11, stronger effect = lower value 1.01 | S. cerevisiae deletion strains, locus YOR061W, strain CKA2, stronger effect = lower value 1 | S. cerevisiae deletion strains, locus YOR069W, strain VPS5, stronger effect = lower value 1.01 | S. cerevisiae deletion strains, locus YOR136W, strain idh2, stronger effect = lower value 1 | S. cerevisiae deletion strains, locus YOR144C, strain elg1, stronger effect = lower value 1 | S. cerevisiae deletion strains, locus YOR184W, strain ser1, stronger effect = lower value 1.02 | S. cerevisiae deletion strains, locus YOR316C, strain cot1, stronger effect = lower value 1 | S. cerevisiae deletion strains, locus YPL055C, strain LGE1, stronger effect = lower value 1 | S. cerevisiae deletion strains, locus YPL241C, strain CIN2, stronger effect = lower value 1.01 | S. cerevisiae deletion strains, locus YPR119W, strain clb2, stronger effect = lower value 1 | S. cerevisiae deletion strains, locus YPR141C, strain kar3, stronger effect = lower value 1 | S. cerevisiae deletion strains, locus YPR163C, strain tif3, stronger effect = lower value 1.01 | S. cerevisiae deletion strains, locus YPR167C, strain met16, stronger effect = lower value 1.01 | S. cerevisiae deletion strains, strain wtn01, stronger effect = lower value 0.996 | S. cerevisiae strains, strain wild type, stronger effect = lower value 1.01

CCCOC(=O)c1c(-c2ccccc2)nc(CC)c(C(=O)SCC)c1CCC
inactive: S. cerevisiae deletion strains, locus YAL040C, strain CLN3, stronger effect = lower value 1.04 | S. cerevisiae deletion strains, locus YCL061C, strain MRC1 (second series), stronger effect = lower value 1 | [1] 1.01 | S. cerevisiae deletion strains, locus YDR363W, strain ESC2, stronger effect = lower value 0.982 | S. cerevisiae deletion strains, locus YER002W, strain NOP16, stronger effect = lower value 1.01 | [2] 0.974 | [3] 1.09 | [4] 1.02 | S. cerevisiae deletion strains, locus YNL197C, strain WHI3, stronger effect = lower value 1.02 | S. cerevisiae deletion strains, locus YNL224C, strain SQS1, stronger effect = lower value 1.04 | [5] 0.993 | S. cerevisiae deletion strains, locus YOR083W, strain WHI5 (second series), stronger effect = lower value 1.09
